Consider 6 compounds from PubChem BioAssay (NCATS).

Inconclusive results are not listed. Activity calls are given as the source filed them. Unless noted, calls follow the shape of the dose curve; as a rule, active = well fitted inhibition curve with a large enough effect; inconclusive = small, poorly fitted or top-dose-only effect; inactive = flat fitted curve, though single readings scatter.

Assay [1] in a line: qHTS drug screen for cell cycle checkpoint inhibitors in PARPi-resistant BRCA-mutant ovarian cancer cell lines. (AID 1963452; calls by dose curve). The note with it: PEO1/OlaR viability, CellTiter-Glo luminescence, 96 h, stronger effect = lower value. Summed up:
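PEO1, PEO4 and PEO1/OlaR ovarian cancer cells, 600 per well, exposed 96 h at 37C to a dilution series. Viability read by CellTiter-Glo luminescence, normalized to DMSO and empty wells; activity summarized as Z-AUC.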

Assay [2] can be described thus: qHTS profiling for inhibitors of Plasmodium falciparum proliferation (AID 504749). Also: nearly all actives have a fitted effect of over 60% in size. Also: potency is read from the fitted curve at half-maximal effect.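 As to activity, negative = inhibition: 0% = DMSO vehicle and full inhibition = artemisinin control.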 The note with it: P. falciparum in erythrocytes, SYBR Green DNA, 72 h. Summed up: (§1)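 P. falciparum-infected erythrocytes (0.3% parasitemia, 2.5% hematocrit final) were exposed to compounds for 72 h at 37 C in 5% CO2, then lysed with SYBR Green buffer overnight at room temperature; parasite DNA fluorescence was normalized to artemisinin and DMSO controls.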
A general note: In qHTS, concentration-response curves come from the screen itself.

The next assay relates to 3D7. The assay is described as above. The note with it: P. falciparum in erythrocytes, SYBR Green DNA, 72 h; series mostly up to 28.7 µM. In a few lines:
as §1

The test system of another assay is 7G8. The description is as above. The conditions noted are these: P. falciparum in erythrocytes, SYBR Green DNA, 72 h; series mostly up to 28.7 µM. In a few lines: as §1
Another assay relates to AS120. Described as above. The note with it: P. falciparum in erythrocytes, SYBR Green DNA, 72 h; series mostly up to 28.7 µM. In a few lines: as §1
The subject of the next assay is C2A. Described as above. The conditions noted are these: P. falciparum in erythrocytes, SYBR Green DNA, 72 h; series mostly up to 28.7 µM. Summed up: as §1
Another assay relates to CP185. The assay is described as above. The conditions noted are these: P. falciparum in erythrocytes, SYBR Green DNA, 72 h; series mostly up to 28.7 µM. Summed up:
as §1

Another assay relates to CP211. Described as above. The conditions noted are these: P. falciparum in erythrocytes, SYBR Green DNA, 72 h; series mostly up to 28.7 µM. Summed up: as §1
The test system of the next assay is CP238. Described as above. The conditions noted are these: P. falciparum in erythrocytes, SYBR Green DNA, 72 h; series mostly up to 28.7 µM. In a few lines:
as §1

The subject of another assay is AA1029. The description is as above. The conditions noted are these: P. falciparum in erythrocytes, SYBR Green DNA, 72 h; series mostly up to 28.7 µM. In a few lines:
as §1

For another assay, the system named is ATS189. Described as above. The conditions noted are these: P. falciparum in erythrocytes, SYBR Green DNA, 72 h; series mostly up to 28.7 µM. Summed up: as §1
The test system of another assay is ATS95. Described as above. The note with it: P. falciparum in erythrocytes, SYBR Green DNA, 72 h; series mostly up to 28.7 µM. In a few lines: as §1
A further assay relates to CP191. Described as above. The note with it: P. falciparum in erythrocytes, SYBR Green DNA, 72 h; series mostly up to 28.7 µM. In a few lines:
as §1

The subject of another assay is CP192. Described as above. The note with it: P. falciparum in erythrocytes, SYBR Green DNA, 72 h; series mostly up to 28.7 µM. Summed up: as §1
The next assay has as its system CP194. The description is as above. The note with it: P. falciparum in erythrocytes, SYBR Green DNA, 72 h; series mostly up to 28.7 µM. In a few lines: as §1
Another assay concerns CP201. Described as above. The note with it: P. falciparum in erythrocytes, SYBR Green DNA, 72 h; series mostly up to 28.7 µM. In a few lines:
as §1

The test system of a further assay is CP215. Described as above. The note with it: P. falciparum in erythrocytes, SYBR Green DNA, 72 h; series mostly up to 28.7 µM. Summed up:
as §1

The subject of another assay is CP217. The assay is described as above. The note with it: P. falciparum in erythrocytes, SYBR Green DNA, 72 h; series mostly up to 28.7 µM. Summed up:
as §1

The next assay has as its system CP237. Described as above. The note with it: P. falciparum in erythrocytes, SYBR Green DNA, 72 h; series mostly up to 28.7 µM. Summed up:
as §1

The next assay concerns CP203. The description is as above. The note with it: P. falciparum in erythrocytes, SYBR Green DNA, 72 h; series mostly up to 28.7 µM. In a few lines: as §1
Where [3] appears, read: measured here: PEO1 parental Z-AUC.
[4] abbreviates: at 28.7 µM (top of the series), parasite line A.
[5] abbreviates: at 28.7 µM (top of the series), parasite line B.

Turning to `Clc1cccc(C(c2ccc3nc[nH]c3c2)n2ccnc2)c1` (stereo unspecified), the values for the Z-AUC in assay [1], in [1] (setting [3]) and in assay [1] (measured here: PEO4 Z-AUC) were -0.1 (inactive), 0.0386 and 0.19, respectively. Moreover, the Potency in assay [2] (parasite line B) was 10 µM (active); with 3D7, 11.2 µM (active); in the assay on 7G8, 5.01 µM (active); in the assay with AS120, 11.2 µM (active); with C2A, 10 µM (active); in the assay on CP211, 12 µM (active). The Potency entry in the assay with CP185 and with CP238 was “inactive” each time.
With `C#C[C@]1(O)CC[C@H]2[C@@H]3CCc4cc(OC)ccc4[C@H]3CC[C@@]21C`, the figures for the Z-AUC in assay [1], in [1] (setting [3]) and in [1] (measured here: PEO4 Z-AUC) were 1.12 (inactive), 0.901 and 1.32, respectively. For the same compound, the activity, negative = inhibition was 1.32% (inactive) in assay [2] (setting [4]) and 15.1% (inactive) in assay [2] (setting [5]). Also, the Potency result in the assay with 3D7, in the assay with 7G8, with AA1029, in the assay on AS120, in the assay on ATS189 and in the assay on ATS95 was “inactive” throughout. The Potency result in the assay on C2A, in the assay on CP185, in the assay on CP191, with CP192, in the assay on CP194 and in the assay with CP201 was “inactive” in each case. The Potency result in the assay on CP211, with CP215, in the assay on CP217, in the assay on CP237 and in the assay on CP238 was “inactive” each time.
Regarding `COc1ccc(-c2cc(C(F)F)nn2-c2ccc(S(N)(=O)=O)cc2)cc1F`, the activity, negative = inhibition is 1.08% (inactive) in [2] (setting [4]) and -0.185% (inactive) in assay [2] (setting [5]). Further, the Potency result in the assay on 3D7, with 7G8, with AA1029, in the assay on AS120, in the assay with ATS189 and with ATS95 was “inactive” throughout. Besides, the Potency result in the assay on C2A, in the assay on CP185, with CP191, in the assay on CP192, in the assay with CP194 and in the assay on CP201 was “inactive” each time. Also, the Potency entry with CP203, with CP211, with CP215, with CP217, with CP237 and in the assay on CP238 was “inactive” throughout.
`C#C[C@]1(O)CC[C@H]2[C@@H]3[C@H](C)CC4=C(CCC(=O)C4)[C@H]3CC[C@@]21C`: the Z-AUC is -1.06 (inactive) in assay [1], -0.281 in assay [1] (setting [3]) and 0.766 in assay [1] (measured here: PEO4 Z-AUC).
Regarding `CCOC(=O)c1ccc(N)cc1`, the activity, negative = inhibition in assay [2] (at 12.8 µM (top of the series), parasite line A) is 6.05% (inactive); in assay [2] (at 12.8 µM (top of the series), parasite line B) it was 7.01% (inactive). In addition, the Potency result in the assay with 3D7, with 7G8, in the assay with AA1029, in the assay on AS120, in the assay on ATS189 and with ATS95 was “inactive” in each case. Moreover, the Potency result in the assay with C2A, in the assay on CP185, in the assay on CP191, with CP192, in the assay on CP194 and in the assay on CP201 was “inactive” throughout. The Potency result in the assay with CP203, in the assay on CP211, in the assay with CP215, with CP217, in the assay with CP237 and with CP238 was “inactive” in each case.
Consider `NC(=S)N/N=C/c1cccnc1`, for which the activity, negative = inhibition in [2] (setting [4]) is 13.2% (inactive); in [2] (setting [5]) it was 8.73% (inactive). For the same compound, the Potency entry in the assay on 3D7, in the assay on 7G8, in the assay on AA1029, in the assay on AS120, in the assay on ATS189 and in the assay with ATS95 was “inactive” throughout. The Potency entry with C2A, in the assay with CP185, in the assay with CP191, in the assay on CP192, with CP194 and with CP201 was “inactive” each time. The Potency entry in the assay on CP203, with CP211, with CP215, in the assay on CP217, with CP237 and in the assay on CP238 was “inactive” throughout.
